Our source for the growth values is PubChem BioAssay (NCI).

This is part of a sample that, as a whole, favours compounds with a hit. Of some 83,000 tested, about 20% had one in any assay.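 Single-concentration screen, 48 h exposure, 96-well plates. Endpoint: percent growth. Below 10 = active.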 Unmarked numbers belong to inactive results. The source made the active and inactive calls.

Test systems include HCT-15 colon; HT29 colon; SNB-75 CNS; SNB-19 CNS; U251 CNS; PC-3 prostate; SK-MEL-5 melanoma; UACC-62 melanoma; LOX IMVI melanoma; SK-MEL-28 melanoma; SK-MEL-2 melanoma; EKVX NSCLC; SN12C renal; UO-31 renal; TK-10 renal; ACHN renal; CAKI-1 renal; A498 renal; CCRF-CEM leukemia; MOLT-4 leukemia.
What all share (test): NCI-60 one-dose screen, 48 h (100 = growth as untreated, 0 = no growth, -100 = all killed)
What all share (conditions): 10 µM unless noted

Take `O=C1Nc2cc(Cl)ccc2/C1=C\c1ccc(OCc2ccccc2)cc1`: the growth in the assay on HCT-15 colon was 95%; in the assay with HT29 colon, 105%; in the assay on SNB-75 CNS, 73.3%; in the assay with SNB-19 CNS, 103%; with U251 CNS, 104%; in the assay on PC-3 prostate, 88.2%. Besides, the growth with SK-MEL-5 melanoma was 97.2%; in the assay on UACC-62 melanoma, 95.9%; in the assay with LOX IMVI melanoma, 92.7%; in the assay on SK-MEL-28 melanoma, 103%; in the assay on SK-MEL-2 melanoma, 111%; in the assay with EKVX NSCLC, 100%. In addition, the growth in the assay with SN12C renal was 96%; in the assay on UO-31 renal, 76.2%; with TK-10 renal it was 154%; in the assay with ACHN renal it was 94.8%; with CAKI-1 renal it was 89.3%; with A498 renal it was 93%. The growth in the assay with CCRF-CEM leukemia was 102%; in the assay with MOLT-4 leukemia, 99.1%.

`C#Cc1cc(C(=O)Nc2ccc(CNCCN3CCOCC3)c(C(F)(F)F)c2)ccc1C`: the growth was 88% in the assay on HCT-15 colon; 68.8% in the assay with HT29 colon; 76% in the assay with SNB-75 CNS; 96.1% in the assay on SNB-19 CNS; 80.7% in the assay with U251 CNS; 89.3% in the assay with PC-3 prostate. In addition, the growth is 94.2% in the assay with SK-MEL-5 melanoma; 93.9% in the assay on UACC-62 melanoma; 1.04% (active) in the assay on LOX IMVI melanoma; 93.6% in the assay with SK-MEL-28 melanoma; 104% with SK-MEL-2 melanoma; 84.7% with EKVX NSCLC. The growth in the assay on SN12C renal was 93.5%; in the assay with UO-31 renal, 72.7%; in the assay with TK-10 renal, 108%; in the assay on ACHN renal, 98.4%; in the assay on CAKI-1 renal, 82.7%; in the assay with A498 renal, 90.4%. In addition, the results for the growth with CCRF-CEM leukemia and in the assay on MOLT-4 leukemia were 98.7% and 81.6%, respectively.

Take `Cc1ccc(-c2nc(SCC(=O)c3ccccc3)nc(Nc3ccc(S(N)(=O)=O)cc3)c2C#N)cc1`: the growth was 72.1% in the assay on HCT-15 colon; 92.3% in the assay with HT29 colon; 80% in the assay on SNB-75 CNS; 77.3% in the assay on SNB-19 CNS; 47.4% in the assay on U251 CNS; 92.6% in the assay with PC-3 prostate. The growth was 75.5% in the assay on SK-MEL-5 melanoma; 80.3% with UACC-62 melanoma; 15.4% in the assay with LOX IMVI melanoma; 81.1% in the assay on SK-MEL-28 melanoma; 95.7% in the assay with SK-MEL-2 melanoma; 99.8% in the assay with EKVX NSCLC. The growth in the assay on SN12C renal was 63%; in the assay with UO-31 renal, 74.9%; in the assay with TK-10 renal, 67.5%; in the assay with ACHN renal it was 89.7%; with CAKI-1 renal, 51.5%; in the assay on A498 renal, 104%. The growth was 82% in the assay with CCRF-CEM leukemia and 86.5% in the assay with MOLT-4 leukemia.

Turning to `COc1ccc(/C=N/NC(=O)c2c(N)nn(C)c2Nc2ccccc2)cc1`, the growth is 19.1% with HCT-15 colon; 18.6% with HT29 colon; 35.1% in the assay with SNB-75 CNS; 36.8% in the assay with SNB-19 CNS; 33.3% in the assay with U251 CNS; 55.9% in the assay on PC-3 prostate. The growth with SK-MEL-5 melanoma was 57.2%; with UACC-62 melanoma, 23.7%; with LOX IMVI melanoma it was 18.9%; in the assay on SK-MEL-28 melanoma it was 57.5%; with SK-MEL-2 melanoma, 7.07% (active); in the assay on EKVX NSCLC, 69.7%. Also, the growth with SN12C renal is 57.6%; with UO-31 renal it was 51.2%; with TK-10 renal, 89.2%; with ACHN renal, 50%; in the assay with CAKI-1 renal it was 39.8%; with A498 renal it was 33.1%. Besides, the growth with CCRF-CEM leukemia was 38.5%; with MOLT-4 leukemia it was 49.4%.

As for `CNc1sc(S(=O)(=O)NC)nc1S(=O)(=O)c1ccc(C)cc1`, the growth in the assay with HCT-15 colon was 94.2%; in the assay on HT29 colon, 107%; in the assay on SNB-75 CNS it was 88.3%; in the assay with SNB-19 CNS it was 96%; in the assay on U251 CNS, 95.8%; in the assay on PC-3 prostate, 96.7%. The growth is 98.4% with SK-MEL-5 melanoma; 91.3% with UACC-62 melanoma; 96.1% in the assay with LOX IMVI melanoma; 102% with SK-MEL-28 melanoma; 103% in the assay with SK-MEL-2 melanoma; 95.2% in the assay with EKVX NSCLC. Besides, the growth was 101% in the assay on SN12C renal; 77.7% in the assay on UO-31 renal; 95.5% in the assay with TK-10 renal; 101% in the assay on ACHN renal; 91.9% in the assay with CAKI-1 renal; 93.1% in the assay on A498 renal. The growth with CCRF-CEM leukemia was 104%; in the assay with MOLT-4 leukemia, 100%.

For the molecule `Fc1ccc(-c2cn3c(-c4c[nH]c5ccc(Br)cc45)csc3n2)cc1`, the growth in the assay with HCT-15 colon was 77.8%; in the assay with HT29 colon, 97.9%; in the assay with SNB-75 CNS, -7.44% (active); in the assay with SNB-19 CNS it was 52.6%; in the assay on U251 CNS, 47.8%; with PC-3 prostate, 73.6%. Also, the growth in the assay with SK-MEL-5 melanoma was 95.2%; with UACC-62 melanoma it was 65.7%; in the assay with LOX IMVI melanoma, 13.1%; with SK-MEL-28 melanoma it was 87.8%; with SK-MEL-2 melanoma it was 90.5%; with EKVX NSCLC, 64.9%. The growth in the assay with SN12C renal is 52.4%; in the assay with UO-31 renal, 47.8%; with TK-10 renal it was 80.3%; with ACHN renal, 49%; with CAKI-1 renal, 38.3%; in the assay on A498 renal it was 91.3%. In addition, the results for the growth with CCRF-CEM leukemia and with MOLT-4 leukemia were 70.3% and 63.9%, respectively.

On to `CC(=O)OC[C@]12CC[C@@H](C(=O)/C=C/c3cccnc3)[C@@H]1[C@H]1CC[C@@H]3[C@@]4(C)CC[C@H](OC(C)=O)C(C)(C)[C@@H]4CC[C@@]3(C)[C@]1(C)CC2`, for which the growth in the assay on HCT-15 colon is -53% (active); in the assay on HT29 colon, 6.53% (active); in the assay with SNB-75 CNS it was 54.3%; in the assay with SNB-19 CNS, 46.6%; in the assay with U251 CNS, 23.4%; with PC-3 prostate, 19.9%. The growth in the assay with SK-MEL-5 melanoma was -96.2% (active); in the assay with UACC-62 melanoma, -4.76% (active); with LOX IMVI melanoma, -84% (active); with SK-MEL-28 melanoma, -56.4% (active); in the assay with SK-MEL-2 melanoma, -35.9% (active); in the assay on EKVX NSCLC it was 21.8%. Also, the growth was 19% in the assay on SN12C renal; 12.1% with UO-31 renal; 38.5% with TK-10 renal; -55.5% (active) in the assay on ACHN renal; 12.2% in the assay on CAKI-1 renal; -47.7% (active) with A498 renal. For the same molecule, the growth in the assay with CCRF-CEM leukemia is 2.41% (active); in the assay on MOLT-4 leukemia, -5.14% (active).

With `CCCCCCCCCCCC(=O)NC(C)(C)C(=O)N1CCCC1C(=O)NC(C)(C)C(=O)NC(C)(C)C(=O)N1CCCC1C(=O)NC(C)(C)C(=O)NC(C)(C)C(=O)N1CCCC1C(=O)NC(C)C(=O)NCCC(=O)NC(C)C(=O)NC(C)(C)C(=O)NC(C)(C)C(=O)NC(C)(C)C(=O)NCCC(=O)NC(C)(C)C(=O)NC(C)(C)C(=O)NC(C)(C)C(=O)NC(C)C(=O)NCCC(=O)O` (stereo not given), the growth was -96.5% (active) in the assay on HCT-15 colon; -86.6% (active) with HT29 colon; -89.7% (active) in the assay on SNB-75 CNS; -97.4% (active) in the assay with SNB-19 CNS; -94.7% (active) in the assay with U251 CNS; -93% (active) with PC-3 prostate. Moreover, the growth in the assay with SK-MEL-5 melanoma was -98.5% (active); in the assay with UACC-62 melanoma, -90.9% (active); in the assay on LOX IMVI melanoma, -92.4% (active); with SK-MEL-28 melanoma it was -93.8% (active); in the assay with SK-MEL-2 melanoma, -96.2% (active); with EKVX NSCLC it was -88.5% (active). The growth in the assay with SN12C renal is -94% (active); in the assay on UO-31 renal, -99.7% (active); in the assay with TK-10 renal, -97.1% (active); in the assay on ACHN renal, -100% (active); with CAKI-1 renal, -94.2% (active); in the assay with A498 renal it was -98.5% (active). Further, the growth in the assay with CCRF-CEM leukemia is -55.6% (active); in the assay on MOLT-4 leukemia it was -67.9% (active).
